Drawing on paper PMC7862700, “An all-to-all approach to the identification of sequence-specific readers for epigenetic DNA modifications on cytosine”, this text covers binding signal for 8 sequences.

Holding throughout (test): DAPPL (digital affinity profiling via proximity ligation, sequencing); 10 mM Tris-HCl pH 7.5, 50 mM NaCl, 1 mM DTT, 4% glycerol, room temperature, 30 min; GST-TFs on glutathione beads, 16-mer random dsDNA library, 0.1% formaldehyde crosslink after washing; high values mean tight binding
What all share (settings): protein: recombinant; tags: N-terminal GST; dsDNA, one strand shown

One assay deals with T1, ERF (Homo sapiens, UniProt P50548 1-548).
T1 sequence: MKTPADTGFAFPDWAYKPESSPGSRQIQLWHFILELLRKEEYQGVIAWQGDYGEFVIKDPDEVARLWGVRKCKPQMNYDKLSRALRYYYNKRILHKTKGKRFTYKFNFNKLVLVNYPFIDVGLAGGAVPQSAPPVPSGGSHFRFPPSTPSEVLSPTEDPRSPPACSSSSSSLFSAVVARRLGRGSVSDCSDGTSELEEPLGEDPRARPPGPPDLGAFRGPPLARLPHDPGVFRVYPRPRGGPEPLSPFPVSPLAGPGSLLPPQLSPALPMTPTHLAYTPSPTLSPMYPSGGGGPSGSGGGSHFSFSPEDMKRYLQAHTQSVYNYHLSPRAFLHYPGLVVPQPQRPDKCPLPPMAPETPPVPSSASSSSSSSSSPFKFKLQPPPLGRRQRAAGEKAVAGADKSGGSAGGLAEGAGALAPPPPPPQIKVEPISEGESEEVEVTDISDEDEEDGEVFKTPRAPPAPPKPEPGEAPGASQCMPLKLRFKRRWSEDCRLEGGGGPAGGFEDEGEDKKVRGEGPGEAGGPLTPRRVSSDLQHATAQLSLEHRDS
The essentials:
(§1)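 Pools were built from human transcription factors expressed in yeast as GST fusions, captured on glutathione beads and DNA-barcoded, along with a tag-only sample. Incubation with 200 nmole of a 16-mer random double-stranded DNA library lasted 30 min at room temperature in Tris/NaCl/DTT/glycerol buffer, and was followed by washing, 0.1% formaldehyde crosslinking, proximity ligation, PCR amplification and Illumina NextSeq500 sequencing. Binding signal is the quotient of each hexamer's read frequency for a factor and its frequency for the tag-only sample.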

Another assay deals with T2, ETV3L (Homo sapiens, UniProt Q6ZN32 1-361).
T2 sequence: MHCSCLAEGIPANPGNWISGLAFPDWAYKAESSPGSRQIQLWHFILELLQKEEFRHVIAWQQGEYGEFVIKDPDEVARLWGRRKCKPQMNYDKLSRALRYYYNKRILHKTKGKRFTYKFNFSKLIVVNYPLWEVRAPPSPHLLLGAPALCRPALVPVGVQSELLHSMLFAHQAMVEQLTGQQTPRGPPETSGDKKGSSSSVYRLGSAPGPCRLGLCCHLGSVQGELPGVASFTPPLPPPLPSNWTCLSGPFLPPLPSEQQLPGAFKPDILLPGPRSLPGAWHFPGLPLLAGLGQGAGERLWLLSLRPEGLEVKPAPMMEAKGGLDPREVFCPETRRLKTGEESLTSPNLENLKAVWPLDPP
The essentials: as §1

The next assay concerns the target T3, ETS2 (Homo sapiens, UniProt P15036 1-469).
T3 sequence: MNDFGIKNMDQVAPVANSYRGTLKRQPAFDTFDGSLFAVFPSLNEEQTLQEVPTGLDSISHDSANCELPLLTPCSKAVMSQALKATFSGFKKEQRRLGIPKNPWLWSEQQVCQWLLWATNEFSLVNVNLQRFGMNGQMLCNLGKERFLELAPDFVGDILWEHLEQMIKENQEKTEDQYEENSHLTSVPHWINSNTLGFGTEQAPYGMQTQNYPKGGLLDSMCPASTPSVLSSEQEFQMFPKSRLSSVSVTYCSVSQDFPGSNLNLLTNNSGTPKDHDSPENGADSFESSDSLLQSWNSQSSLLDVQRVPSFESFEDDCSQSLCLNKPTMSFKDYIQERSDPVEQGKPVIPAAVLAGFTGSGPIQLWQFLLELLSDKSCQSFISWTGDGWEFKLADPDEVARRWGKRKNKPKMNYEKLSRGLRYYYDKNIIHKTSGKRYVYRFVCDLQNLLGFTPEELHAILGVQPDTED
Summed up: as §1

A further assay deals with T4, SPDEF (Homo sapiens, UniProt O95238 1-335).
T4 sequence: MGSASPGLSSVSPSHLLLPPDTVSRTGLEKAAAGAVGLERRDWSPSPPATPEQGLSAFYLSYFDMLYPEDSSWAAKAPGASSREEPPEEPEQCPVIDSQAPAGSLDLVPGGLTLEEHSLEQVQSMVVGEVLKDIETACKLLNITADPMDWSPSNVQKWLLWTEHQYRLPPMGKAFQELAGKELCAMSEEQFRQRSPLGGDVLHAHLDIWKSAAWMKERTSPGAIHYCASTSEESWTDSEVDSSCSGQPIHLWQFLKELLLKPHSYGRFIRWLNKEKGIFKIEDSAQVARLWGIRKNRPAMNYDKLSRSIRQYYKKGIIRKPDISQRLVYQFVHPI
Summed up: as §1

The next assay concerns the target T5, ETV7 (Homo sapiens, UniProt Q9Y603 1-341).
T5 sequence: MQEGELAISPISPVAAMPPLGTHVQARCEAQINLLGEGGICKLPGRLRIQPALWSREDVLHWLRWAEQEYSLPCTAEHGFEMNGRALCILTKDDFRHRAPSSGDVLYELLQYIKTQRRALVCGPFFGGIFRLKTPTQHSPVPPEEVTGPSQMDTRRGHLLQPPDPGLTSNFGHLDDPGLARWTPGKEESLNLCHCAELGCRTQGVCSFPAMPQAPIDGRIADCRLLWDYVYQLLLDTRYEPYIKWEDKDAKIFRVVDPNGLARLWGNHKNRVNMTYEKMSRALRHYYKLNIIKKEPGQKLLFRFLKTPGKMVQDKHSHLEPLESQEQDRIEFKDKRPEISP
The essentials: as §1

Another assay deals with T6, ELF5 (Homo sapiens, UniProt Q9UKW6-2 1-255).
T6 sequence: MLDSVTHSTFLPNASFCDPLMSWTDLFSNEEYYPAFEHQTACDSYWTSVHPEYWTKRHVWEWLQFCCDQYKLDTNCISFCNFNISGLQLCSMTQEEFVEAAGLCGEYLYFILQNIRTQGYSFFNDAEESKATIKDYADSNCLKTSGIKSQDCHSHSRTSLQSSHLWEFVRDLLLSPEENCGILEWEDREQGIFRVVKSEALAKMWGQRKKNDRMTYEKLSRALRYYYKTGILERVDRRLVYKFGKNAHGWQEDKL
Summed up:
as §1

The target of the next assay is T7, ETV3 (Homo sapiens, UniProt P41162-2 1-143).
T7 sequence: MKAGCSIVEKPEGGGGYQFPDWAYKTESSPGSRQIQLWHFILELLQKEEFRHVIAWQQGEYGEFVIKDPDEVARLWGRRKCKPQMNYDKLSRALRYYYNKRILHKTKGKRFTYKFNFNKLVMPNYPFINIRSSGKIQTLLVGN
The essentials:
as §1

The target of a further assay is ETV6 (Homo sapiens, UniProt P41212 1-452). The essentials: as §1
Sequence of ETV6 (P41212 whole entry): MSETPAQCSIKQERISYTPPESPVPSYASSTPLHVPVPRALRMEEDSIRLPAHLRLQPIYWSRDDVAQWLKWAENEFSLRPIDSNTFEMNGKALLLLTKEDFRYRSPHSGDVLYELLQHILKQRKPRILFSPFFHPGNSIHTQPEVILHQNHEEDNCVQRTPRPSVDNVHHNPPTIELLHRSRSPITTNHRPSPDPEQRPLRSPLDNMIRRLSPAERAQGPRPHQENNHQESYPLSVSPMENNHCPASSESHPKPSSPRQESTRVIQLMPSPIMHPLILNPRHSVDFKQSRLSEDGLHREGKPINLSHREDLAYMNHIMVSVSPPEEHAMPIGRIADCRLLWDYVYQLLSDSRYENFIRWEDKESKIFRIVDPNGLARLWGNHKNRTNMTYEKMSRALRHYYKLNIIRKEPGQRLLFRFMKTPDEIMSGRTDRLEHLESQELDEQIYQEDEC

CTCCCA: the binding signal with ERF is 1.54 fold enrichment (6-mer frequency, TF over GST control); with ETV3L it was 1.29 fold enrichment (6-mer frequency, TF over GST control); with ETS2, 1.37 fold enrichment (6-mer frequency, TF over GST control); with SPDEF, 1.42 fold enrichment (6-mer frequency, TF over GST control); with ETV7, 1.07 fold enrichment (6-mer frequency, TF over GST control); with ELF5, 1.41 fold enrichment (6-mer frequency, TF over GST control). Moreover, the binding signal with ETV3 was 1.34 fold enrichment (6-mer frequency, TF over GST control); with ETV6, 1.46 fold enrichment (6-mer frequency, TF over GST control).

On to TCCTAC, for which the binding signal with ERF was 1.5 fold enrichment (6-mer frequency, TF over GST control); with ETV3L, 1.52 fold enrichment (6-mer frequency, TF over GST control); with ETS2, 1.48 fold enrichment (6-mer frequency, TF over GST control); with SPDEF it was 1.43 fold enrichment (6-mer frequency, TF over GST control); in the assay with ETV7 it was 1.39 fold enrichment (6-mer frequency, TF over GST control); in the assay with ELF5 it was 1.79 fold enrichment (6-mer frequency, TF over GST control). The binding signal was 1.48 fold enrichment (6-mer frequency, TF over GST control) in the assay with ETV3 and 1.47 fold enrichment (6-mer frequency, TF over GST control) with ETV6.

In the case of TTACTT, the binding signal is 1.49 fold enrichment (6-mer frequency, TF over GST control) with ERF; 1.37 fold enrichment (6-mer frequency, TF over GST control) with ETV3L; 1.48 fold enrichment (6-mer frequency, TF over GST control) in the assay with ETS2; 1.45 fold enrichment (6-mer frequency, TF over GST control) in the assay with SPDEF; 1.43 fold enrichment (6-mer frequency, TF over GST control) with ETV7; 1.54 fold enrichment (6-mer frequency, TF over GST control) in the assay with ELF5. Besides, the binding signal was 1.58 fold enrichment (6-mer frequency, TF over GST control) with ETV3 and 1.62 fold enrichment (6-mer frequency, TF over GST control) with ETV6.

Regarding TGTAAT, the binding signal was 1.14 fold enrichment (6-mer frequency, TF over GST control) with ERF; 1.18 fold enrichment (6-mer frequency, TF over GST control) in the assay with ETV3L; 1.23 fold enrichment (6-mer frequency, TF over GST control) with ETS2; 1.25 fold enrichment (6-mer frequency, TF over GST control) with SPDEF; 1.26 fold enrichment (6-mer frequency, TF over GST control) with ETV7; 1.22 fold enrichment (6-mer frequency, TF over GST control) with ELF5. The binding signal with ETV3 is 1.05 fold enrichment (6-mer frequency, TF over GST control); with ETV6, 1.22 fold enrichment (6-mer frequency, TF over GST control).

As for TCTACT, the binding signal with ERF was 1.42 fold enrichment (6-mer frequency, TF over GST control); with ETV3L it was 1.51 fold enrichment (6-mer frequency, TF over GST control); with ETS2 it was 1.41 fold enrichment (6-mer frequency, TF over GST control); with SPDEF, 1.42 fold enrichment (6-mer frequency, TF over GST control); in the assay with ETV7 it was 1.32 fold enrichment (6-mer frequency, TF over GST control); with ELF5 it was 1.37 fold enrichment (6-mer frequency, TF over GST control). For the same sequence, the binding signal with ETV3 was 1.2 fold enrichment (6-mer frequency, TF over GST control); with ETV6 it was 1.41 fold enrichment (6-mer frequency, TF over GST control).

Turning to CTATGG, the binding signal with ERF is 1.11 fold enrichment (6-mer frequency, TF over GST control); with ETV3L, 1.16 fold enrichment (6-mer frequency, TF over GST control); with ETS2, 1.16 fold enrichment (6-mer frequency, TF over GST control); in the assay with SPDEF it was 1.29 fold enrichment (6-mer frequency, TF over GST control); with ETV7 it was 1.39 fold enrichment (6-mer frequency, TF over GST control); with ELF5 it was 1.09 fold enrichment (6-mer frequency, TF over GST control). The binding signal in the assay with ETV3 was 1.29 fold enrichment (6-mer frequency, TF over GST control); in the assay with ETV6 it was 1.09 fold enrichment (6-mer frequency, TF over GST control).

CTCAAT: the binding signal is 1.22 fold enrichment (6-mer frequency, TF over GST control) in the assay with ERF; 1.36 fold enrichment (6-mer frequency, TF over GST control) in the assay with ETV3L; 1.21 fold enrichment (6-mer frequency, TF over GST control) with ETS2; 1.21 fold enrichment (6-mer frequency, TF over GST control) in the assay with SPDEF; 1.16 fold enrichment (6-mer frequency, TF over GST control) in the assay with ETV7; 1.27 fold enrichment (6-mer frequency, TF over GST control) with ELF5. The binding signal with ETV3 is 1.2 fold enrichment (6-mer frequency, TF over GST control); in the assay with ETV6, 1.23 fold enrichment (6-mer frequency, TF over GST control).

For the sequence CCAATA, the binding signal in the assay with ERF is 1.34 fold enrichment (6-mer frequency, TF over GST control); with ETV3L, 1.21 fold enrichment (6-mer frequency, TF over GST control); with ETS2, 1.28 fold enrichment (6-mer frequency, TF over GST control); with SPDEF, 1.24 fold enrichment (6-mer frequency, TF over GST control); with ETV7 it was 1.14 fold enrichment (6-mer frequency, TF over GST control); with ELF5 it was 1.13 fold enrichment (6-mer frequency, TF over GST control). Also, the binding signal in the assay with ETV3 was 1.19 fold enrichment (6-mer frequency, TF over GST control); in the assay with ETV6, 1.23 fold enrichment (6-mer frequency, TF over GST control).
